Measurements reported in the supplement of paper PMC11001985.
A number with no mark means an inactive call.

Compound: C#CCNC(=O)CCSSCCC(=O)NCCc1ccc(C=O)c(C=O)c1
Assay: lysine labeling ratio R10:1 (500 µM / 50 µM probe), SILAC-ABPP in living cells; higher = lower intrinsic lysine reactivity toward the probe, active = 2 or less
Details: HeLa; probe concentrations 500 vs 50 µM
How it was run: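 The two probe levels, 50 µM and 500 µM, of an alkyne-tagged, disulfide-linked lysine probe were applied to living light and heavy SILAC HeLa cells in PBS at room temperature, and the labels were run in both forward and reverse orientation. Mixed lysates underwent biotin-azide click chemistry, trypsin digestion, neutravidin capture, DTT release and alkylation before LC-MS/MS on a TIMS-TOF Pro. R is the filtered median high-probe/low-probe MS1 peptide ratio for each lysine, summarised as the median over forward and reverse replicates. Nothing above 20 is reported; such values are set to 20.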

UniProt Q9H336, sequence (Q9H336 whole entry): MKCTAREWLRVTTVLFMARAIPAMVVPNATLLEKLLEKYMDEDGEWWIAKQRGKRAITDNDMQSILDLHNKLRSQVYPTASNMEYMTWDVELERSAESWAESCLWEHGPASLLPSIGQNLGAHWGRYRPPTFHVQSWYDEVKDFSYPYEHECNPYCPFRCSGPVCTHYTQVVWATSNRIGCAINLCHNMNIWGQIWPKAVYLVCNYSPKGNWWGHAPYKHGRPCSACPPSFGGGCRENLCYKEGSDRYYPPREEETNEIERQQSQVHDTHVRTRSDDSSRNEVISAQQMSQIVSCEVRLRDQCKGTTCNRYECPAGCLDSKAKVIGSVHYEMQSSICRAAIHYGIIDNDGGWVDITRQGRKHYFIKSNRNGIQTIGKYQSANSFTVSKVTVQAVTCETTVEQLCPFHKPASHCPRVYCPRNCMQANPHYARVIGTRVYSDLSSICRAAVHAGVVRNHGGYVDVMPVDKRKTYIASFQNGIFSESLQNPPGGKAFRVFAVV
UniProt P17987, sequence (P17987 whole entry): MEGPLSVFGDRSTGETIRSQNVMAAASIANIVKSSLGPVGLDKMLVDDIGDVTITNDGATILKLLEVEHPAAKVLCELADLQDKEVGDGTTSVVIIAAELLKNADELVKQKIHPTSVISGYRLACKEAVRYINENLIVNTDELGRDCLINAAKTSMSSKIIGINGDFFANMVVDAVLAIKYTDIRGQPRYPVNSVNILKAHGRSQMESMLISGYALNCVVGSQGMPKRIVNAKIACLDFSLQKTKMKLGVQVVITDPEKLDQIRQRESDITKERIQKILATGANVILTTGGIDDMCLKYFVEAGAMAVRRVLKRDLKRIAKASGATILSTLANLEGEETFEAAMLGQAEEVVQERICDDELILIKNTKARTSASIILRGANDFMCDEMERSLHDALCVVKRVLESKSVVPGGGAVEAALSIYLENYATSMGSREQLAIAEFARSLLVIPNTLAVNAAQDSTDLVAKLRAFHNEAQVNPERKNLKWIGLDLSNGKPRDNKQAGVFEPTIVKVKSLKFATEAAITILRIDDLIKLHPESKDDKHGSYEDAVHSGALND
UniProt P22061, sequence (P22061 whole entry): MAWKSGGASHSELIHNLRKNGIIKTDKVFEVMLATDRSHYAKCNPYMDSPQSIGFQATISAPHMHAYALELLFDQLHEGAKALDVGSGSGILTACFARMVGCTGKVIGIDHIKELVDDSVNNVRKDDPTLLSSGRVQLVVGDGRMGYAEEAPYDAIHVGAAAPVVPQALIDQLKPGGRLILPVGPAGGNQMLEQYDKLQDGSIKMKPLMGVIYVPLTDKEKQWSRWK
UniProt P11717, sequence (P11717 whole entry): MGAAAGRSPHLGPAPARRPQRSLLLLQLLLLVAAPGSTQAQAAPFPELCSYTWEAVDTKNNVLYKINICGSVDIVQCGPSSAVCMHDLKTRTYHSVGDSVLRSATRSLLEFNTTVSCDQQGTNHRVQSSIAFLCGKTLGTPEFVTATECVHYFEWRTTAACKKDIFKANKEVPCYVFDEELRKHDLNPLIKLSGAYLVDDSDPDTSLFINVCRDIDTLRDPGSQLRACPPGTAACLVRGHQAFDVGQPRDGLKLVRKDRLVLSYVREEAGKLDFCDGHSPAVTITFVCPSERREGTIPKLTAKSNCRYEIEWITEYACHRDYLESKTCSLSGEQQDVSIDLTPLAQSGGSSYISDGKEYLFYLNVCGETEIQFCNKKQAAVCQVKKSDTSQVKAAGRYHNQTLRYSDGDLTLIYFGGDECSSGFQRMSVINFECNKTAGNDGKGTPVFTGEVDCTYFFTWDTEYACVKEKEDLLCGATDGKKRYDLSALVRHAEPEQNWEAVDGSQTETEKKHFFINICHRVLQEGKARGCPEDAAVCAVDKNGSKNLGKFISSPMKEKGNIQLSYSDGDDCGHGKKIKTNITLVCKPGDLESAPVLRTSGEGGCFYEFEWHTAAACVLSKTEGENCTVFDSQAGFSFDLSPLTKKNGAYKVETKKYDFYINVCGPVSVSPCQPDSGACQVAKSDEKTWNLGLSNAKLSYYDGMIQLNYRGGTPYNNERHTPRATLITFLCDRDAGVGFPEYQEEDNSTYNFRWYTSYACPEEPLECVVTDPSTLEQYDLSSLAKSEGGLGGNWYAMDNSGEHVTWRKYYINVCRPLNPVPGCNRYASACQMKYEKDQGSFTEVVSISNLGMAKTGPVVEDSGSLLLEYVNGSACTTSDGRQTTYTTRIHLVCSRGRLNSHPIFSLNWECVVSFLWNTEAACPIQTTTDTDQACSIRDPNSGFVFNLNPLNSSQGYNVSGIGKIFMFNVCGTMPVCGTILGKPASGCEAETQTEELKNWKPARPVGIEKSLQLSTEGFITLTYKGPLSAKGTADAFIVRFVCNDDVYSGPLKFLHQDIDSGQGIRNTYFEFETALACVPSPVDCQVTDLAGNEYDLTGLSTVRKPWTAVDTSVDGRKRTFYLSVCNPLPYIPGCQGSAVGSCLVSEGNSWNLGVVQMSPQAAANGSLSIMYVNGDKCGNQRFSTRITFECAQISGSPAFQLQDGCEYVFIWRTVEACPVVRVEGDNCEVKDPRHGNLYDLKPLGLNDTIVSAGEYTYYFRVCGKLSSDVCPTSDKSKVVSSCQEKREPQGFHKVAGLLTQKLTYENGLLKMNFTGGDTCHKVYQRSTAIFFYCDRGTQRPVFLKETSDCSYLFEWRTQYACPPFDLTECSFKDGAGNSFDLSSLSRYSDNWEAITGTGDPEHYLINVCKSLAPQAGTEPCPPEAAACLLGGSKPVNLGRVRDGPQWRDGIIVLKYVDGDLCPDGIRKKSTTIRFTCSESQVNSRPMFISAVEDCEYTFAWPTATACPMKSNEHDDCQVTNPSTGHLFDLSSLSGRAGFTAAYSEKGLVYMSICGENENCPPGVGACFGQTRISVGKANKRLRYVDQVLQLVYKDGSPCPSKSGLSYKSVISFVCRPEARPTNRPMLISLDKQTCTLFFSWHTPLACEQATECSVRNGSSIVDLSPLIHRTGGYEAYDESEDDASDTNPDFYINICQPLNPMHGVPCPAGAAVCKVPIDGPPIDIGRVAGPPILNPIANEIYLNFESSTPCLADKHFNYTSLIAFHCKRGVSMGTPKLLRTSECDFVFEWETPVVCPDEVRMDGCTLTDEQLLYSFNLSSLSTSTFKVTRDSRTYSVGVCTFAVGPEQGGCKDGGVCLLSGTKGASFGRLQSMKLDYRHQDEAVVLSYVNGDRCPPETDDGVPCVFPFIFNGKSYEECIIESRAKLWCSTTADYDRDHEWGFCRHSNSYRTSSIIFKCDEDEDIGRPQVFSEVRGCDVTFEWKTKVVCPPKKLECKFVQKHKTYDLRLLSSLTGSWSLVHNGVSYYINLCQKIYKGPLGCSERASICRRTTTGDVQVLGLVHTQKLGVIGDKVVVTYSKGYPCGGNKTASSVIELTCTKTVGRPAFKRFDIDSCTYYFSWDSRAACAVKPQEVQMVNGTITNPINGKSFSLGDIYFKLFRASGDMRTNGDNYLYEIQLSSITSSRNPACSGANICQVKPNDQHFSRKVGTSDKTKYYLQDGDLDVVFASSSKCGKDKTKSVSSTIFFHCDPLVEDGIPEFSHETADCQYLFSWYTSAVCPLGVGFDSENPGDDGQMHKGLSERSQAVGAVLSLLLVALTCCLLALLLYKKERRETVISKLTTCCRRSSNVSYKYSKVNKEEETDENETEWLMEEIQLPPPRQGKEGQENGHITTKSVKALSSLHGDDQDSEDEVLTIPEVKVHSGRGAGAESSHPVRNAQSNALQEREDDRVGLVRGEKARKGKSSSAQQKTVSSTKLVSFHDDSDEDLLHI
UniProt Q00341, sequence (Q00341 whole entry): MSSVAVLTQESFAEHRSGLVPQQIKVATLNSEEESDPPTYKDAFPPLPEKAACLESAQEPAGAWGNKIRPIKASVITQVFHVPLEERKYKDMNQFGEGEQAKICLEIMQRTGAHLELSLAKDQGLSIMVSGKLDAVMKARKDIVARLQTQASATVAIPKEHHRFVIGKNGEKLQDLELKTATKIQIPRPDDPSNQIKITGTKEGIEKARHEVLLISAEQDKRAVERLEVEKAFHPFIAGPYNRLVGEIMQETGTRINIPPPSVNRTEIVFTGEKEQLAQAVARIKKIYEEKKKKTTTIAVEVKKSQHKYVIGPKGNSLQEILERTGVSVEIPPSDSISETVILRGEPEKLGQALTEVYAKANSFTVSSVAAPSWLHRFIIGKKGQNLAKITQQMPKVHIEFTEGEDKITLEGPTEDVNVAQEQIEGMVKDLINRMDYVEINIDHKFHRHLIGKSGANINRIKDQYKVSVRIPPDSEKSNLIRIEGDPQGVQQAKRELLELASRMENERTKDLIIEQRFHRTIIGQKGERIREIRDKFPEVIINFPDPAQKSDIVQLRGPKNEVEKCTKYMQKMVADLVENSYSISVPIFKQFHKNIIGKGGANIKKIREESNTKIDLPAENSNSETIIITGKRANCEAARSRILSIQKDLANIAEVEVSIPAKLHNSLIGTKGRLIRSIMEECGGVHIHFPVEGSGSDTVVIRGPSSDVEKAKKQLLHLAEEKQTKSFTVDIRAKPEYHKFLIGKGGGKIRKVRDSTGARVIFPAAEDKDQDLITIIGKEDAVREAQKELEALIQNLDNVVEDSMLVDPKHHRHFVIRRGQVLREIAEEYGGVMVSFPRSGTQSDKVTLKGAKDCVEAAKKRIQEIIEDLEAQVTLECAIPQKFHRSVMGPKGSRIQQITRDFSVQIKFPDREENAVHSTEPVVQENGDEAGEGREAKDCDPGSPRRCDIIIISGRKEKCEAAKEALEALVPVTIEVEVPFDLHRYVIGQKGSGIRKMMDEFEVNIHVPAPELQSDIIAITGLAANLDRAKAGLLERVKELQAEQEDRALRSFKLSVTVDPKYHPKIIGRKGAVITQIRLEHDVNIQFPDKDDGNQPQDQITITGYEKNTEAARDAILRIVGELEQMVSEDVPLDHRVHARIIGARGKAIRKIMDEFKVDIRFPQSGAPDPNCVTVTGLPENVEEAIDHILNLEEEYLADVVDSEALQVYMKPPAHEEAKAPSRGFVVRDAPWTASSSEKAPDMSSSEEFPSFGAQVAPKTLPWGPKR

Row | Target | lysine labeling ratio R10:1
1 | IGF2R (lysine site: K1285) (UniProt P11717) | 0.936 (active)
2 | MYH9 (lysine site: K1673) (UniProt P35579) | 5.57
3 | UniProt Q00341 (lysine site: K1066) | 6.11
4 | PCMT1 (lysine site: K125) (UniProt P22061) | 1.38 (active)
5 | TCP1 (lysine site: K199) (UniProt P17987) | 4.14
6 | UniProt Q9H336 (lysine site: K304) | 2.33
